Laboratory results from PubChem BioAssay (NCATS).
Inconclusive results are not listed. This is one part of the list. Activity calls are given as the source filed them. Unless noted, calls follow the shape of the dose curve; as a rule, active = well fitted curve in either direction with a large enough effect (not every such curve was filed as active); inconclusive = small, poorly fitted or top-dose-only effect, or another doubt; inactive = flat fitted curve, though single readings scatter.

What was measured:
[1] = biological target: Fructose-bisphosphate aldolase A (Oryctolagus cuniculus) (UniProt P00883); experiment: qHTS Assay for Inhibitors of Fructose-1,6-bisphosphate Aldolase from Giardia Lamblia: Rabbit FBPA Selectivity (AID 2794; active = well fitted curve in the direction sought with a large enough effect; an effect the other way counts as inactive or inconclusive; also: % is scaled to controls: 0 for no effect and ±100 for the full control effect; nearly all actives have a fitted effect of over 60% in size); settings: Rabbit muscle FBPA enzyme inhibition, selectivity counter-screen; series mostly up to 57.5 µM
Fructose-bisphosphate aldolase A (Oryctolagus cuniculus), sequence (P00883 whole entry, looked up): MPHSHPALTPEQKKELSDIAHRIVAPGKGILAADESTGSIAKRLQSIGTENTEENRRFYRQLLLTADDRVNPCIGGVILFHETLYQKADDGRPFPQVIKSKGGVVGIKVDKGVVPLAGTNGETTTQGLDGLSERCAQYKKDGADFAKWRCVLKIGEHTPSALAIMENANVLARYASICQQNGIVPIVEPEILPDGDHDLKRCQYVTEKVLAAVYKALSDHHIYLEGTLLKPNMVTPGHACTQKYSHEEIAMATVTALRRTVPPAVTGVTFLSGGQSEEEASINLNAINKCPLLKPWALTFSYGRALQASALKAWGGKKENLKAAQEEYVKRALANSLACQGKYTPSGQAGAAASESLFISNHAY
Method in brief: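 Glyceraldehyde-3-phosphate-coupled detection measures rabbit Class I aldolase turnover via AmpLite Red fluorescence. Compounds (final up to 57.5 uM) preincubated 10 min; signal read 20 min post-substrate at RT.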

[2] = biological target: Lysosomal acid glucosylceramidase (Homo sapiens) (UniProt P04062); experiment: Glucocerebrosidase-p2 (AID 348; in the data active = potency below about 10 µM; also: potency is read from the fitted curve at half-maximal effect); settings: purified GBA, blue fluorogenic substrate, 40 min
Lysosomal acid glucosylceramidase (Homo sapiens), sequence (P04062 whole entry, looked up): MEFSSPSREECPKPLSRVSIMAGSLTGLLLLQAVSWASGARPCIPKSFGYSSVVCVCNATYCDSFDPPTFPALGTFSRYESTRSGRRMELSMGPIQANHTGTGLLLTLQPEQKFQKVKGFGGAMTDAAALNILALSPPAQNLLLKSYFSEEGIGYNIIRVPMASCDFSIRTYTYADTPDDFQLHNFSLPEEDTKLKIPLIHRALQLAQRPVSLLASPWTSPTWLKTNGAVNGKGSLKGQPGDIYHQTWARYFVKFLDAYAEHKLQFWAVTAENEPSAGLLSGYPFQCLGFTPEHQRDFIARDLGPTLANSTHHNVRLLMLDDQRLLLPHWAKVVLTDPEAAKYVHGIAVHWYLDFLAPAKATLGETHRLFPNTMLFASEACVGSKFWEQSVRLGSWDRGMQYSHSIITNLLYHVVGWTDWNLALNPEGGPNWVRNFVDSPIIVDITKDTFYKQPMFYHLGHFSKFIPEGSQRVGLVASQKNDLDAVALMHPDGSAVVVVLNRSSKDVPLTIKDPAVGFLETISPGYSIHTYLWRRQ
Method in brief: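 Compounds titrated from 0.6 nM upwards against 0.2 nM enzyme in pH 5.9 citric acid/KH2PO4, taurocholate, tween-20; blue fluorogenic substrate 80 uM, 40 min room temperature, stopped and read Ex 365/Em 440 for AC50.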

[3] = AP1 Signaling Pathway (AID 357); settings: ME-180 AP-1-bla reporter, EGF-induced, beta-lactamase ratio, 5 h; at 7.69 µM (top of the series) unless noted; also: % is scaled to controls: 0 for no effect and ±100 for the full control effect
Method in brief: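 ME-180 cells with beta-lactamase reporter under AP-1 response element, stimulated with EC50 EGF; compounds tested in titration series, 5 h at 37 °C. CCF4 substrate added 2.5 h at room temperature; 460/530 nm emission ratio gave %activity and AC50.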

[4] = biological target: Cytochrome P450 1A2 (Homo sapiens) (UniProt P05177); experiment: p450-cyp1a2 (AID 410; calls by dose curve; also: potency is read from the fitted curve at half-maximal effect;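 as to activity change, negative = inhibition: -100% = full effect of reference inhibitor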); settings: recombinant CYP1A2, luciferin-ME demethylation, luminescence; series mostly up to 11.4 µM
Cytochrome P450 1A2 (Homo sapiens), sequence (P05177 whole entry, looked up): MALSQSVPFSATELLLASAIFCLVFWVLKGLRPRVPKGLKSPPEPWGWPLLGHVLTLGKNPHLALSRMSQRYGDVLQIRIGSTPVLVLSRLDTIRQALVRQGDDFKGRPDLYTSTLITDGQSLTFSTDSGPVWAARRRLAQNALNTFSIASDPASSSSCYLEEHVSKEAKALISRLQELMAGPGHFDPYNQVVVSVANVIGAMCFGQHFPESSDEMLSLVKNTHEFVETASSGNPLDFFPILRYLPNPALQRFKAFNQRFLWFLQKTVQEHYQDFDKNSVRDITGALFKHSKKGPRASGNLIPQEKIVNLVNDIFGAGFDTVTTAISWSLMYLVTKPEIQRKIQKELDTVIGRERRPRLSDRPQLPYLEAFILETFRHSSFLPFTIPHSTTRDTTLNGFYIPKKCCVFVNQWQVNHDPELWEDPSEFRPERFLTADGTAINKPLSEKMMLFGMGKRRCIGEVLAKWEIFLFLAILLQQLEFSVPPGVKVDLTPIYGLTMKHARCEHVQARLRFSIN
Method in brief: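 20nM CYP1A2 with 100uM Luciferin-ME (at Km) in 100mM KPO4; compound preincubated 10 min, NADPH regeneration added, 60 min at room temperature. Luciferin quantified by luminescence after detection reagent; normalized to 57 uM furafylline.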

[5] = NFAT Signaling Pathway (AID 444); settings: Jurkat NFAT-bla M1, carbachol, beta-lactamase ratio, 5 h; at 7.69 µM (top of the series) unless noted;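 also: carbachol stimulus at about its EC50 of 1 µM final; % is scaled to controls: 0 for no effect and ±100 for the full control effect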
Method in brief: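 Jurkat cells with NFAT-driven β-lactamase reporter and co-expressed M1 receptor, stimulated with carbachol (final 1 uM, ~EC50), compound titration, 5 h at 37 °C. CCF4 loaded 1 h at RT; 460/530 nm ratio gave %activity and AC50.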

[6] = Stat Signaling Pathway (AID 446); settings: ME-180 SIE beta-lactamase reporter, IL-6 stimulated, 5 h; at 7.69 µM (top of the series) unless noted;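 also: ME-180 cervical cancer cells given 40 pM IL-6 alongside compound; SIE-controlled beta-lactamase reporter measured as 460/530 nm FRET emission ratio; % is scaled to controls: 0 for no effect and ±100 for the full control effect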
Method in brief: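 ME-180 SIE-bla cells; overnight plating; cpd + IL-6 40 pM, 5 h, 37 C; LiveBLAzer 2.5 h RT; 460/530 nm emission ratio. Normalized to 300 pM IL-6 and 125 nM JAK inhibitor controls.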

[7] = biological target: Glucocorticoid receptor (Homo sapiens) (UniProt P04150); experiment: GR-GFP Redistribution (AID 450;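 active = compounds whose dose series gives a full or clear partial fitted curve of increased nuclear translocation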; also: potency is read from the fitted curve at half-maximal effect); settings: U2OS GR-GFP nuclear translocation, laser cytometry, 2 h
Glucocorticoid receptor (Homo sapiens), sequence (P04150 whole entry, looked up, the tested form may be a part): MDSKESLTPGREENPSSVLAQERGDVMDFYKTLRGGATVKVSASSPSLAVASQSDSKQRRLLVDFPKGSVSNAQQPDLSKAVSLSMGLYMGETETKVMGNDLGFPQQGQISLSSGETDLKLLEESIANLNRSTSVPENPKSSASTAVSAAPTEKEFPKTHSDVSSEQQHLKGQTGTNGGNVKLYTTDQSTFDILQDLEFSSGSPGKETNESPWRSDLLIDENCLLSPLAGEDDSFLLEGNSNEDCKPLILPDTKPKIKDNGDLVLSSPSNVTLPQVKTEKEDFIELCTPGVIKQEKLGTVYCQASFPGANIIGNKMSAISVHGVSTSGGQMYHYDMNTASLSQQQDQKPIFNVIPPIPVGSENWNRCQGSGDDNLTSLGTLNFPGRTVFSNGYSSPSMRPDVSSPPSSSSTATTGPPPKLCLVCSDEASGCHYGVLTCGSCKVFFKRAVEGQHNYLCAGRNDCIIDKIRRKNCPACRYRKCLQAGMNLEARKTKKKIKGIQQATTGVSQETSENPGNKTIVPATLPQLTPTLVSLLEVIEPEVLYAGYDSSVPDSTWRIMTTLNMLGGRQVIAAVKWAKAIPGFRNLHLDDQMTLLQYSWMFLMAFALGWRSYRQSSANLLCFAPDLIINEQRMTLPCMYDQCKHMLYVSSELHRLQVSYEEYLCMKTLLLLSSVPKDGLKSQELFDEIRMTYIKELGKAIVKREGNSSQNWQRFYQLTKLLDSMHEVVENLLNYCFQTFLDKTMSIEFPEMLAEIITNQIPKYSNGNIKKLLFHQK

[8] = biological target: Glucocorticoid receptor (Homo sapiens) (UniProt P04150); experiment: GR-EFC Redistribution (AID 451; calls by dose curve; also: potency is read from the fitted curve at half-maximal effect); settings: CHO-K1 GR-EFC translocation, beta-gal luminescence, 2 h
Method in brief: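 CHO-K1 cells expressing nuclear EA and GR-ED fragments of b-gal; compounds titrated up to 46 uM final, 2 h at 37 C. GR nuclear translocation read as complemented b-gal luminescence after 1 h RT detection.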

[9] = biological target: Mitogen-activated protein kinase 10 (Mus musculus) (UniProt Q61831); experiment: JNK3 AlphaScreen Assay (AID 530); settings: JNK3 lysate, c-Jun phosphorylation; series mostly up to 11.4 µM;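 also: kinase came from lysate of stimulated human HepG2 cells; signal reports phosphorylation of biotinylated GST-cJun 1-79 at Ser73 with 10 µM ATP; % is scaled to controls: 0 for no effect and ±100 for the full control effect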
Method in brief: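 Pre-activated (IL-1β/TNFα) JNK3 in HepG2 lysates phosphorylates biotin-GST-cJun(1-79), 10 uM ATP; anti-phospho-cJun(Ser73) AlphaScreen read at room temperature, pH 7.6 Tris buffer. Compounds pre-incubated 15 min as titrations.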

[10] = qHTS Assay for Inhibitors of Fructose-1,6-bisphosphate Aldolase from Giardia Lamblia: Coupling assay counterscreen confirmation (AID 2795; active = well fitted curve in the direction sought with a large enough effect; an effect the other way counts as inactive or inconclusive; also: % is scaled to controls: 0 for no effect and ±100 for the full control effect; nearly all actives have a fitted effect of over 55% in size); settings: GAPDH coupling enzyme counterscreen, biochemical; series mostly up to 57.5 µM
Method in brief: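 Primary-screen hits were tested against the coupling system alone (GAPDH-based, glyceraldehyde-3-phosphate), without aldolase. Compounds at up to 57.5 uM final were preincubated 10 min at RT with coupling enzymes, then substrate/detection mix (AmpLite Red) was added for 20 min at RT; fluorescence read at 525/598 nm.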

[11] = biological target: Cytochrome P450 3A4 (Homo sapiens) (UniProt P08684); experiment: qHTS Assay for Inhibitors and Substrates of Cytochrome P450 3A4 (AID 884; active = well fitted curve in the direction sought with a large enough effect; an effect the other way counts as inactive or inconclusive; also: potency is read from the fitted curve at half-maximal effect; nearly all actives have a fitted effect of over 50% in size); settings: recombinant CYP3A4, Luciferin-PPXE luminescence; series mostly up to 57.1 µM
Cytochrome P450 3A4 (Homo sapiens), sequence (P08684 whole entry, looked up): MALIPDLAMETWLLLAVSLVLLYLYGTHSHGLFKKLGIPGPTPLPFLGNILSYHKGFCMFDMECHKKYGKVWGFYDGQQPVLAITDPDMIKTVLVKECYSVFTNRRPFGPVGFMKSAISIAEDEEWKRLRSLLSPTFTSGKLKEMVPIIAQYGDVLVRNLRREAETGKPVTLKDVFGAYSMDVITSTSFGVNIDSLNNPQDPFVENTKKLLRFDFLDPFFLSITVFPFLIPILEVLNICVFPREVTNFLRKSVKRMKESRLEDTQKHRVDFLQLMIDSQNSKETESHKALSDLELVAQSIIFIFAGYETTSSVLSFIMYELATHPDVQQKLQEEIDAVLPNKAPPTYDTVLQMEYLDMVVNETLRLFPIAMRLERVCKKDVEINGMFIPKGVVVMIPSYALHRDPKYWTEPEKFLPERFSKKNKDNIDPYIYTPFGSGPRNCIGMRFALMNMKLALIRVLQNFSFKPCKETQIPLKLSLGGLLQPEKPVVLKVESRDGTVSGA
Method in brief: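 20 nM human CYP3A4 with 25 uM Luciferin-PPXE (at KM) in 200 mM KPO4, preincubated 10 min with compound; NADPH regeneration started a 60 min RT reaction. Luciferin detected by luminescence, normalized to 57 uM ketoconazole as full inhibition.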

[12] = biological target: Cytochrome P450 3A4 (Homo sapiens) (UniProt P08684); experiment: qHTS Assay for Activators of Cytochrome P450 3A4 (AID 885; active = well fitted curve in the direction sought with a large enough effect; an effect the other way counts as inactive or inconclusive; also: nearly all actives have a fitted effect of over 65% in size); settings: recombinant CYP3A4, Luciferin-PPXE luminescence, 60 min; series mostly up to 11.4 µM
Method in brief: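 20nM CYP3A4 + 25uM Luciferin-PPXE (=KM), 200mM KPO4; cpd 10 min RT; NADPH regen, 60 min RT; stop w/ detection buffer, 20 min; luminescence. Normalized to 57 uM ketoconazole.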

[13] = biological target: Cytochrome P450 2D6 (Homo sapiens) (UniProt P10635); experiment: qHTS Assay for Inhibitors and Substrates of Cytochrome P450 2D6 (AID 891; active = well fitted curve in the direction sought with a large enough effect; an effect the other way counts as inactive or inconclusive; also: potency is read from the fitted curve at half-maximal effect; nearly all actives have a fitted effect of over 60% in size); settings: recombinant CYP2D6, luciferin-ME EGE luminescence; series mostly up to 11.4 µM
Cytochrome P450 2D6 (Homo sapiens), sequence (P10635 whole entry, looked up): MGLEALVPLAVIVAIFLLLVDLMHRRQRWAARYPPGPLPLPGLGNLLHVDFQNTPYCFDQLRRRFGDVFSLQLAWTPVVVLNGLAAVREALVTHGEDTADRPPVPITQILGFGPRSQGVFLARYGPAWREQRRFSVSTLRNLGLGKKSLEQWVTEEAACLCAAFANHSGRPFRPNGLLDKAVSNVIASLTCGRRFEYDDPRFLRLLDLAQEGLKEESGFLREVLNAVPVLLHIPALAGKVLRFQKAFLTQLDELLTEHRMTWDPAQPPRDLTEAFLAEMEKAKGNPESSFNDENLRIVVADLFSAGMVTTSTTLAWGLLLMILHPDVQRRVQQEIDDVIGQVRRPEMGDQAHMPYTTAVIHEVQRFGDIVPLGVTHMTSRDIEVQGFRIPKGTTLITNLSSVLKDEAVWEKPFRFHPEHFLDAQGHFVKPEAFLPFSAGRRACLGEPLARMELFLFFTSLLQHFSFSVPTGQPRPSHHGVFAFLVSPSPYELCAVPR
Method in brief: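 Human CYP2D6 (5 nM) with 30 uM Luciferin-ME EGE (at Km) in 100 mM KPO4, compound preincubated 10 min, then NADPH regeneration system for 60 min at room temperature. Luciferin read by luminescence; normalized to 1.43 uM quinidine.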

[14] = Confirmation and Secondary Assay for Modulators of Hemoglobin Beta Chain Splicing at IVS2 654 locus (AID 910; active = well fitted curve in the direction sought with a large enough effect; an effect the other way counts as inactive or inconclusive;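 also: HeLa cells stably carrying EGFP split by mutant beta-globin IVS2-654 intron; % of control where 0% means no effect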); settings: HeLa EGFP-654 splicing reporter, GFP fluorescence, 48 h; series mostly up to 38.3 µM
Method in brief: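 HeLa cells stably expressing EGFP interrupted by β-globin IVS2-654 intron, seeded overnight in Opti-MEM/2% FCS, then treated 2 days at 37 °C. Restored splicing read as total peak GFP intensity per well by laser scanning cytometry (488 nm excitation, 500–520 nm emission); 500 nM antisense PNA as control.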

[15] = Confirmation and Secondary Assay for Modulators of Hemoglobin Beta Chain Splicing at IVS2 705 locus (AID 930; active = well fitted curve in the direction sought with a large enough effect; an effect the other way counts as inactive or inconclusive;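 also: HeLa cells stably expressing the EGFP-705 splicing reporter; GFP fluorescence per well restored by corrected splicing of the IVS2-705 intron in EGFP; % of control where 0% means no effect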); settings: HeLa EGFP-705 splicing reporter, GFP fluorescence, 48 h; series mostly up to 38.3 µM
Method in brief: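 HeLa IVS2-705 EGFP reporter cells, 500/well, compound 2 d at 37C; correct splicing yields fluorescent EGFP. Control: 500 nM antisense PNA. Read-out: total peak GFP intensity.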

[16] = biological target: Ubiquitin carboxyl-terminal hydrolase 1 (Homo sapiens) (UniProt O94782); experiment: Inhibitors of USP1/UAF1: Pilot qHTS (AID 504865; active = well fitted curve in the direction sought with a large enough effect; an effect the other way counts as inactive or inconclusive; also: potency is read from the fitted curve at half-maximal effect; nearly all actives have a fitted effect of over 35% in size); settings: purified USP1/UAF1, Ub-rhodamine cleavage fluorescence; series mostly up to 114 µM
Ubiquitin carboxyl-terminal hydrolase 1 (Homo sapiens), sequence (O94782 whole entry, looked up): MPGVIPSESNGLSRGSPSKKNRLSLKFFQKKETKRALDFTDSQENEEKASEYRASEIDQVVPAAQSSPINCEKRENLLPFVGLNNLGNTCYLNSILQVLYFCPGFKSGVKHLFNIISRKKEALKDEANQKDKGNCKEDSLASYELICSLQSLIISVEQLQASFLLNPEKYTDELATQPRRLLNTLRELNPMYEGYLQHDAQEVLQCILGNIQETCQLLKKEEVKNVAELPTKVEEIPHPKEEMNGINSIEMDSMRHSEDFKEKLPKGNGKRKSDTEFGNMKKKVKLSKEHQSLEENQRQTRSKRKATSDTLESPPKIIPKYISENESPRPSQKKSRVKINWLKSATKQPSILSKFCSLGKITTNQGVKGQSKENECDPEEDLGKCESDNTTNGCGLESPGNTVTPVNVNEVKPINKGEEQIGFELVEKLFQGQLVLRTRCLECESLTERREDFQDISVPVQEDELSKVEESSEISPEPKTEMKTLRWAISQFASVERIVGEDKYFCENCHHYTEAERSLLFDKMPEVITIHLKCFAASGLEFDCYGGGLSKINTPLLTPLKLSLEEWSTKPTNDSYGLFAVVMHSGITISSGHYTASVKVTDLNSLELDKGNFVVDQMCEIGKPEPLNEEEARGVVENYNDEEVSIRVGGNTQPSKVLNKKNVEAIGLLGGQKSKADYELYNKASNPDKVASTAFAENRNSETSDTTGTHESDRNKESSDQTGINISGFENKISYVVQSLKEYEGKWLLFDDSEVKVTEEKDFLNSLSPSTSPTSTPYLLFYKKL
Method in brief: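 Kinetic fluorescence assay: 1nM USP1/UAF1, 15 min compound preincubation, then 150nM Ub-Rho; 480/540 nm.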

O=C(N/N=C/c1ccccn1)c1cccnc1
inactive: outcome [1]

CN(N=O)c1ccc(/C=C\c2ccnc3ccccc23)cc1
inactive: Potency [2] > 11.4 µM | activity change, negative = inhibition [3] -0.154% | activity change, negative = inhibition [5] 7.28% | activity, negative = inhibition [6] -0.754% | Potency [7] > 46 µM | Potency [8] > 9.22 µM | Potency [9]
active: Potency [4] 0.158 µM

COC(=O)[C@@H]1[C@@H]2C[C@H]3c4[nH]c5ccccc5c4CCN3C[C@@H]2CC[C@@H]1OS(=O)(=O)O
inactive: Potency [2] > 11.4 µM | activity change, negative = inhibition [3] 1.46% | activity change, negative = inhibition [4] -10.3% [at 2.29 µM] | activity change, negative = inhibition [5] 3.3% | activity, negative = inhibition [6] 12.7% | Potency [7] > 46 µM | Potency [8] > 9.22 µM | Potency [9]

O=C(O)c1cc(C(=O)C(=O)c2cc(C(=O)O)c(O)c3ccccc23)c2ccccc2c1O
inactive: Potency [2] > 11.4 µM | activity change, negative = inhibition [3] 22.7% | Potency [4] | activity change, negative = inhibition [5] 10.6% | activity, negative = inhibition [6] 0.955% | Potency [7] > 46 µM | Potency [8] > 9.22 µM

COc1ccccc1CN1CCN(Cc2cc(OC)c(OC)cc2OC)CC1
inactive: outcome [1]

CCN(CC(=O)Nc1ccc(S(=O)(=O)N2CCCC2)cc1)CC(=O)Nc1cccc(OC)c1
inactive: outcome [10]

COc1ccccc1-c1nc(NCc2ccccc2)c2ccccc2n1
inactive: Potency [2] > 11.4 µM | activity change, negative = inhibition [3] 24% | activity change, negative = inhibition [5] -19.4% | activity, negative = inhibition [6] 0.0453% | Potency [7] > 46 µM | Potency [8] > 46 µM | Potency [9] | Potency [12] | outcome [14] | outcome [15]
active: Potency [4] 0.398 µM | Potency [11] 3.98 µM | Potency [13] 1.58 µM | Potency [16] 11.2 µM

Cc1nc2cnc(OCc3ccccc3)nc2n(Cc2ccc(F)cc2)c1=O
inactive: Potency [2] > 11.4 µM | activity change, negative = inhibition [3] -22.4% | activity change, negative = inhibition [5] -22.3% | activity, negative = inhibition [6] -3.29% | Potency [7] > 9.22 µM | Potency [8] > 46 µM | Potency [9]
active: Potency [4] 7.94 µM
